Shown are actives, neighbours in structure and some others; about 11% of the full set was active somewhere.
PNC inhibitor = High Content Assay for Compounds that inhibit the Assembly of the Perinucleolar Compartment; activity change (PNC), negative = inhibition, % at 10 µM; 140,000 compounds, 3.1% hits; PC3M PTB-GFP, PNC prevalence imaging, 16 h; stronger effect = lower value; AID 2417, 2010;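 active = readout at or below -70, meaning at least 70% loss of cells showing the perinucleolar compartment, a nuclear body marking cancer cells; inconclusive = readout between -30 and a set limit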;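 note: plate controls were DMSO wells for no effect and camptothecin positive control wells for full effect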
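PC3M cells stably expressing PTB-GFP, 750–1000 cells/well, treated 16 h at 37 °C with compound (23 nl of library stock), in duplicate. After paraformaldehyde fixation and Hoechst stain, imaged at 20x; PNC prevalence scored by image analysis.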
HPGD block = qHTS Assay for Inhibitors of HPGD (15-Hydroxyprostaglandin Dehydrogenase) | 150,000 compounds, 4.3% hits | Potency, µM, for inactives: at the highest dose activity change, negative = inhibition, actives largely listed as inhibitors | 15-hydroxyprostaglandin dehydrogenase [NAD(+)] (Homo sapiens), P15428 | purified HPGD, NADH fluorescence kinetic, PGE2 substrate; note: potency is the fitted concentration of half-maximal effect
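20 nM HPGD preincubated 15 min at room temperature with compound in 50 mM Tris-HCl pH 8, 0.01% Tween 20. Started with 1 mM NAD+ and 30 uM prostaglandin E2; NADH fluorescence (360/450 nm) read 5 times over 30-s intervals, last minus first.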
ALDH1A1 inh = qHTS Assay for Inhibitors of Aldehyde Dehydrogenase 1 (ALDH1A1); 220,000 compounds, 7.3% hits; Potency, µM (top dose mostly 75.3 µM), for inactives: at the highest dose activity, negative = inhibition, hits mostly inhibitors; Aldehyde dehydrogenase 1A1 (Homo sapiens), P00352; AID 1030, 2008; Purified ALDH1A1, NADH fluorescence, propionaldehyde substrate;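 note: potency is the fitted concentration of half-maximal effect; plate controls were no enzyme wells and a reference inhibitor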
Target sequence (P00352 whole entry, looked up): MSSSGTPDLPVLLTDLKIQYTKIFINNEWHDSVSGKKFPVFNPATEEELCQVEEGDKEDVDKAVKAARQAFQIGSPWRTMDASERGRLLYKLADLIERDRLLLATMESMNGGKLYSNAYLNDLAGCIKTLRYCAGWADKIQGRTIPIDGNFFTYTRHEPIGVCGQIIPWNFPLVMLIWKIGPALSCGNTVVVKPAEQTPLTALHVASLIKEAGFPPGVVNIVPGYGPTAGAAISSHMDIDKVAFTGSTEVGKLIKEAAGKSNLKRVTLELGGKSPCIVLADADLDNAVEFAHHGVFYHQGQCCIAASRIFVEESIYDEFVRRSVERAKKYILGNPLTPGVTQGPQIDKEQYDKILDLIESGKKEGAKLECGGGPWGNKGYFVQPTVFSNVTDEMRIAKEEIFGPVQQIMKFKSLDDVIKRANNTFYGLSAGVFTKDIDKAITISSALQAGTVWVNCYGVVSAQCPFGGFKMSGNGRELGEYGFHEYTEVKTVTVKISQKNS
An asterisk follows results filed as active; ? = inconclusive; . = no result shown. Unless noted, calls come from the whole dose curve; as a rule, active = well fitted inhibition curve with a large enough effect (not every such curve was filed as active); inconclusive = small, poorly fitted or top-dose-only effect, or another doubt; inactive = no such curve, though single readings can be large or run the other way. Unless noted, % is set by controls: 0 for no effect and ±100 for the full control effect.

SMILES	PNC inhibitor	HPGD block	ALDH1A1 inh
CCCn1c(SCC(=O)c2cc(C)c(C)cc2C)n[nH]c1=O	-7	-12%	0%
COc1cc2[nH]c(=S)nc(NCCCOC(C)C)c2cc1OC	10	18µM*	?
Cn1c(=O)oc2cc(S(=O)(=O)N3CCOCC3)ccc21	-15	-2%	9%
O=P(COCCOCCOCCOCP(=O)(c1ccccc1)c1ccccc1)(c1ccccc1)c1ccccc1	.	.	1%
Cc1ccc(O)c(C2=NCCNC(C(F)(F)C(F)F)=C2)c1	13	-4%	-3%
CCOC(=O)N1CCN(S(=O)(=O)c2ccc(Br)s2)CC1	-90*	-1%	1%
Cc1cc(C)n(-c2ccc(C(=O)Nc3cc(S(=O)(=O)N(C)C)ccc3Cl)cc2)n1	-17	-3%	?
CCOc1ccc(C2C(C(C)=O)=C(O)C(=O)N2CCc2c[nH]c3ccccc23)cc1 (stereo unspecified)	.	.	-8%
CCOc1ccc(-c2[nH]ncc2Oc2cccc(OC)c2)c(O)c1	?	-20%	?
O=C(CSc1ccc2nnc(-c3ccc(F)cc3)n2n1)N1CCCc2ccccc21	?	-3%	14µM*
Cc1ccc(S(=O)(=O)N[C@H](C(=O)OCC(=O)N2N=C(c3ccc(Cl)cc3)CC2c2ccco2)C(C)C)cc1 (stereo partly specified)	-5	-26%	5%
COc1ccc(OC)c(NC(=O)c2ccc(OC3CSC3)cc2)c1	.	.	7%
CCn1c(SCC(=O)N/N=C/c2ccc(C)o2)nnc1-c1ccccc1	40	?	11µM*
Cc1cc2nc(-c3ccc(SCC(=O)N4CCN(C(=O)c5ccco5)CC4)nc3)[nH]c2cc1C	-28	?	?
Nc1ccc(N2C(=O)c3ccccc3C2=O)c(Cl)c1	.	4%	-5%
N/C(=N\OC(=O)c1ccco1)c1ccccc1	-29	-29%	4%
CO[C@@]1(NC(=O)CSCC#N)C(=O)N2C(C(=O)O)=C(CSc3nnnn3C)CS[C@@H]21	-12	0%	-1%
N/C(=N\OC(=O)COc1ccc2ccccc2c1)c1cccnc1	-15	-28%	?
CCOC(=O)c1c(-c2cccs2)csc1NC(=O)CC(C)C	12	?	?
COc1ccc(NC(=O)C2CCCN(S(=O)(=O)c3ccc4c(c3)oc(=O)n4C)C2)c(OC)c1 (stereo unspecified)	-28	-17%	1%
CCCCCCn1c(CN2CCC(C)CC2)nc2c1c(=O)n(C)c(=O)n2C	-29	-7%	?
C=CCN1C(=O)C(O)(CC(=O)c2c(C)n[nH]c2C)c2cc(Br)ccc21 (stereo unspecified)	36	1%	?
CC(C)Cn1c(SCC(=O)N2CCCCC2)nc2ccccc2c1=O	43	-10%	22µM*
COc1ccc(NC(=O)CN2CCN(CC(=O)Nc3ccc(OC)c(OC)c3)CC2)cc1	?	-11%	?
O=C(COC(=O)C12CC3CC(CC(C3)C1)C2)Nc1ccc([N+](=O)[O-])cc1Br	-13	-17%	-8%
SMILES	PNC inhibitor	HPGD block	ALDH1A1 inh
Cc1cccn2c(CN[C@@H]3CCCC[C@H]3c3ccccc3)c(C(=O)N3CCOCC3)nc12	.	.	-2%
CC(C)CC(c1nnnn1C1CCCC1)N1CCC(C(N)=O)CC1 (stereo unspecified)	.	.	22µM*
CCc1cc2ccc(C)cc2nc1SCC(=O)c1ccc(NC(C)=O)cc1	98	8.9µM*	25µM*
CCOC(=O)C1=C(C)N(Cc2ccccc2)C(=O)NC1c1ccc(OC)cc1 (stereo unspecified)	24	-14%	?
CC1CCCC(=C\c2ccccc2)/C1=N/O (stereo unspecified)	2	3.2µM*	-8%
CC1CCCN(c2nc(NCc3ccco3)nc(N)c2[N+](=O)[O-])C1 (stereo unspecified)	16	-22%	2µM*
COc1cccc(Cn2c(-c3nonc3N)nc3ccccc32)c1	-111*	-15%	-13%
CCCC[C@H]1C[C@@H]1[C@@H]1N(P(=O)(c2ccccc2)c2ccccc2)[C@](CO)(c2ccccc2)CC12CC2	.	-15%	-8%
CCCCCn1c(CN2CCN(c3cccc(Cl)c3)CC2)nc2c1c(=O)n(C)c(=O)n2C	-5	-12%	3.5µM*
COc1ccc(NC(=O)CC2C(=O)NCCN2C(=O)c2ccccc2)cc1 (stereo unspecified)	.	.	-8%
Cn1c(SCC(=O)N2c3ccccc3CCc3ccccc32)nnc1-c1cc2ccccc2cc1O	-4	-3%	?
CCN(Cc1cc(OC)c(OC)c(OC)c1)C(=S)Nc1cccc(SC)c1	.	.	-7%
CN(CCOC(=O)c1ccco1)Cc1ccccc1	33	-14%	?
COc1ccccc1Cn1nnc2c(=O)[nH]c(C3CCN(C(=O)c4ccc(F)cc4)CC3)nc21	27	11µM*	-3%
O=C(NCC(=O)N(Cc1cccs1)C(C(=O)NC1CCCC1)c1ccncc1)c1ccco1 (stereo unspecified)	?	-12%	7.9µM*

High-throughput results deposited in PubChem by National Center for Advancing Translational Sciences (NCATS).
